ELG1 DNA repair – blocks ELG1-dependent DNA repair in HEK293T cells | HEK293T ELG1-luciferase reporter, luminescence, 16 h; DNA damage induced by 5-fluorouridine | Potency, µM (doses to about 46.1 µM), usual class: inhibitors | 330,000 compounds, 2.3% hits; also: nearly all actives have a fitted effect of over 55% in size
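Cells (2,000 per well) received 5-fluorouridine plus test compound or DMSO and were incubated 16 hr at 37 °C, 5% CO2. Luciferase activity was read by luminescence 30 min after ONE-Glo addition; signal suppression marked inhibition of damage-induced ELG1 function.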
ALOX12 inh – inhibitors of human 12S-lipoxygenase ALOX12. P18054. purified 12hLO, xylenol orange hydroperoxide absorbance. Potency, µM (series often up to 108 µM), hits mostly inhibitors. 580,000 compounds, 1.1% hits. AID 1671190
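Hydroperoxide product was detected by ferrous iron/xylenol orange as the 573 to 405 nm absorbance ratio. Arachidonic acid at 40 uM (final) was turned over for 30 min at room temperature by 150 nM human 12hLO, pH 7.0 Hepes buffer, after 15 min compound preincubation.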
DT40 TDP1 CPT – growth inhibition of DT40 Tdp1-/-;hTDP1 cells with camptothecin (screen for TDP1 inhibitors) | Potency, µM (top dose mostly 46.2 µM), most hits filed as inhibitors | 420,000 compounds, 12% hits | chicken DT40 Tdp1-/-;hTDP1 cells + 20 nM CPT, ATP luminescence, 48 h; also: nearly all actives have a fitted effect of over 55% in size
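Chicken DT40 Tdp1-/- cells stably complemented with human TDP1 were seeded at 400 cells/well in medium containing 20 nM camptothecin, exposed to pin-transferred compounds, and grown at 37 °C for at least 48 hr. Viability was read as ATP luminescence.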
DT40 TDP1 no CPT – qHTS for Inhibitors of human tyrosyl-DNA phosphodiesterase 1 (TDP1): qHTS in cells in absence of CPT; Potency, µM (series often up to 46.2 µM), usual class: inhibitors; DT40 Tdp1-/- hTDP1 cells, no CPT, ATP luminescence, 48 h; AID 686978, 2013; 420,000 compounds, 15% hits; also: nearly all actives have a fitted effect of over 55% in size
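A cellular qHTS used chicken DT40 cells lacking endogenous Tdp1 but carrying stably transfected human TDP1. Compounds were applied without camptothecin, and cell growth kinetics were judged by ATP-dependent luminescence after ≥48 hr.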
Gal4-VP16 FLuc – counter-screen for ROR gamma inhibitors: Gal4-VP16 reporter. Drosophila S2 Gal4-VP16 UAS-luciferase, luminescence, 20 h. Potency, µM (titrated, usually from 53.6 µM), hits mostly inhibitors. 310,000 compounds, 3.5% hits;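 also: Gal4-VP16 expression switched on by copper sulfate through the metallothionein promoter; nearly all actives have a fitted effect of over 50% in size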
RORgamma inh – blocks mouse ROR gamma transcriptional activity. P51450. Drosophila S2 Gal4-RORgamma UAS-luciferase reporter, 20 h. Potency, µM (series often up to 53.6 µM), usual class: inhibitors. 310,000 compounds, 5.4% hits. AID 2551; also: nearly all actives have a fitted effect of over 60% in size
Target sequence (P51450 whole entry, looked up, the tested form may be a part): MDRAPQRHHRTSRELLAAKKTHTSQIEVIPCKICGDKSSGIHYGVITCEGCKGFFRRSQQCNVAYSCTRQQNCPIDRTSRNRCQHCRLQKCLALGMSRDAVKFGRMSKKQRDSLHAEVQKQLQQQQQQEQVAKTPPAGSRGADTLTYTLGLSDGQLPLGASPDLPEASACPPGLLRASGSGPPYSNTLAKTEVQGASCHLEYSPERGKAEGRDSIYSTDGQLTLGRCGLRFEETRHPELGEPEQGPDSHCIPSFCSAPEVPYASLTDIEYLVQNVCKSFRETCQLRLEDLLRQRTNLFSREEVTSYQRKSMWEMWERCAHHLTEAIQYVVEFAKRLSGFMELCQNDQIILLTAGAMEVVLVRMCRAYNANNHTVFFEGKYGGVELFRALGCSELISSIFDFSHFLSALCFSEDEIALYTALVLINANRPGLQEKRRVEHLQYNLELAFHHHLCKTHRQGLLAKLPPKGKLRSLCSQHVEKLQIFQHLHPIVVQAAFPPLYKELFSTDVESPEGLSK
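Luciferase reporter read in Schneider cells carrying Gal4-RORγ (mouse) and UAS-Photinus luciferase; cells given compound 1 h before 700 uM copper sulfate induction, then incubated 20 h at ambient temperature.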
Of the large screens only hits and unclear results are named; the others gave an inactive call. Hits are enriched below; roughly 15% of the tested compounds scored in any of these assays. Calls follow the shape of the dose curve; as a rule, active = well fitted curve in the direction sought with a large enough effect; inconclusive = small, poorly fitted or top-dose-only effect, or another doubt; inactive = no such curve, though single readings can be large; an effect the other way counts as inactive or inconclusive.

COc1cccc(C(=O)N(Cc2ccccc2)Cc2cc3cc4c(cc3[nH]c2=O)OCCO4)c1	ELG1 DNA repair inconclusive, DT40 TDP1 CPT 13µM, DT40 TDP1 no CPT 20.6µM, RORgamma inh inconclusive
Cc1cccc(NC(=O)NNC(=O)c2c(Cl)c(C)nn2C)c1	RORgamma inh inconclusive
CC[C@]12c3[nH]c4ccc(Cl)cc4c3CCN1C(=O)[C@@H](CC(=O)NCc1ccco1)C[C@@H]2C(=O)N1CCN(C(=O)c2ccco2)CC1	DT40 TDP1 CPT 16µM, DT40 TDP1 no CPT 21µM (no result: Gal4-VP16 FLuc, RORgamma inh)
Cc1ccc(CSc2ncnc3onc(C)c23)cc1	none
CNc1ccc(Br)cc1C(O)c1ccccc1 (configuration not stated)	ELG1 DNA repair inconclusive, Gal4-VP16 FLuc inconclusive, RORgamma inh 12.6µM
CC(C)CN1C=C2C(=O)C(C)(OC(=O)CCc3ccccc3)C(=O)C=C2C=C1c1ccc(C#N)cc1 (configuration not stated)	ALOX12 inh inconclusive, DT40 TDP1 CPT 20.6µM, DT40 TDP1 no CPT 18.4µM
O=C(NCCN1CCN(C(=O)C(c2ccccc2)c2ccccc2)CC1)C(=O)Nc1ccccc1	DT40 TDP1 CPT inconclusive
COc1ccc(/C(C)=N/Nc2cccc(C(=O)O)c2)cc1OC	ELG1 DNA repair inconclusive
Cc1ccccc1Nc1c(-c2ccc(N3CCOCC3)cc2)nc2cccc(C)n12	DT40 TDP1 CPT inconclusive, DT40 TDP1 no CPT inconclusive (no result: ELG1 DNA repair, Gal4-VP16 FLuc, RORgamma inh)
COc1cccc(NCc2cc(=O)oc3cc(-c4ccccc4)c(O)cc23)c1	DT40 TDP1 CPT inconclusive, DT40 TDP1 no CPT 18.4µM, Gal4-VP16 FLuc inconclusive, RORgamma inh inconclusive
Cc1ccc2nc(C)c(C(=O)NCc3ccc(N4CCCCCC4)nc3)cc2c1	none (no result: ELG1 DNA repair, DT40 TDP1 CPT, DT40 TDP1 no CPT, Gal4-VP16 FLuc, RORgamma inh)
CN1C(=O)c2cccn2CC1CNC(=O)COc1ccccc1 (configuration not stated)	none (no result: ELG1 DNA repair, DT40 TDP1 CPT, DT40 TDP1 no CPT, Gal4-VP16 FLuc, RORgamma inh)
CCN1C(SCC(=O)N2CCCC2)=NS(=O)(=O)c2ccccc21	none (no result: ELG1 DNA repair, DT40 TDP1 CPT, DT40 TDP1 no CPT, Gal4-VP16 FLuc, RORgamma inh)
O=C(NCCCN1CCOCC1)c1csc(Nc2cccc3ccccc23)n1	none (no result: ELG1 DNA repair, DT40 TDP1 CPT, DT40 TDP1 no CPT, Gal4-VP16 FLuc, RORgamma inh)
COc1ccccc1NC(=O)c1ccc(C)c(S(=O)(=O)N2CCCCC2)c1	ELG1 DNA repair inconclusive, DT40 TDP1 CPT inconclusive, DT40 TDP1 no CPT 26µM, Gal4-VP16 FLuc inconclusive
CCOc1cc(/C=C2\CN(C)C/C(=C\c3ccc(O)c(OCC)c3)C2=O)ccc1O	ELG1 DNA repair 23µM, ALOX12 inh inconclusive, DT40 TDP1 CPT 5.2µM, DT40 TDP1 no CPT 2.3µM, Gal4-VP16 FLuc inconclusive, RORgamma inh inconclusive
Cc1ccc(S(=O)(=O)N2CCN(CCNC(=O)C(=O)Nc3ccc(F)cc3)CC2)cc1	DT40 TDP1 no CPT inconclusive
COc1ccc(Cl)cc1NC(=O)COC(=O)CCS(=O)(=O)c1ccc(C)c(C)c1	none (no result: ELG1 DNA repair, DT40 TDP1 CPT, DT40 TDP1 no CPT, Gal4-VP16 FLuc, RORgamma inh)
COC(=O)[C@@]12C[C@@H](CC(=O)NCC3CCCCC3)C(=O)N(CCc3ccc(OC)c(OC)c3)C1=CCC(C)(C)C2	DT40 TDP1 CPT inconclusive, DT40 TDP1 no CPT inconclusive (no result: ELG1 DNA repair, Gal4-VP16 FLuc, RORgamma inh)
Cc1cc(N2C(=O)C(O)=C(C(=O)c3cc4ccccc4o3)C2c2ccc(Br)cc2)no1 (configuration not stated)	ALOX12 inh 40µM, Gal4-VP16 FLuc inconclusive, RORgamma inh inconclusive
CCOc1ccc(Nc2nc(Cc3nnc(SCC(=O)c4ccc(C)c(C)c4)o3)cs2)cc1	ELG1 DNA repair 23µM, DT40 TDP1 CPT 29µM, DT40 TDP1 no CPT 16µM, RORgamma inh inconclusive
O=S(=O)(NCCc1csc2nc(-c3ccc(F)cc3)nn12)c1ccc2c(c1)OCCO2	DT40 TDP1 CPT 16.4µM, DT40 TDP1 no CPT 23.1µM (no result: ELG1 DNA repair, Gal4-VP16 FLuc, RORgamma inh)
COc1ccc(C(=O)N2CCOC3(CCN(C(=O)C4CCN(C)CC4)CC3)C2)cc1	none (no result: ELG1 DNA repair, DT40 TDP1 CPT, DT40 TDP1 no CPT, Gal4-VP16 FLuc, RORgamma inh)
Cn1cnc2c(oc3nc(C4CCCCC4)c4c(c32)CCC4)c1=O	none (no result: ELG1 DNA repair, DT40 TDP1 CPT, DT40 TDP1 no CPT, Gal4-VP16 FLuc, RORgamma inh)
CCCn1c(SCC(=O)NC)nc2sc3c(c2c1=O)CCC3	ELG1 DNA repair inconclusive
CCN(CC)c1cc(C(F)(F)F)nc(-c2ccccn2)n1	ELG1 DNA repair inconclusive, DT40 TDP1 CPT inconclusive, DT40 TDP1 no CPT inconclusive, Gal4-VP16 FLuc 11.2µM, RORgamma inh 2.51µM
CCCCOc1ccc(NC(=O)C(=O)NCCCn2ccnc2)cc1	DT40 TDP1 CPT inconclusive, DT40 TDP1 no CPT 18µM, RORgamma inh inconclusive
COc1ccc(NC(=O)C2=C(C)NC(=O)NC2c2cccc(OCc3ccccc3)c2)cc1 (configuration not stated)	none (no result: ELG1 DNA repair, DT40 TDP1 CPT, DT40 TDP1 no CPT, Gal4-VP16 FLuc, RORgamma inh)
CC(=O)OCC=C1CCC2C3CCC4=CC(=O)CCC4(C)C3C(O)CC12C (configuration not stated)	DT40 TDP1 CPT 12µM, DT40 TDP1 no CPT 12µM (no result: ELG1 DNA repair, Gal4-VP16 FLuc, RORgamma inh)
